# Assay results: the supplement of paper PMC11417369
# ± gives the standard deviation of the averaged measurements. The full ranking holds about 25,000 sequences; the median of “ln(normalized median fluorescence intensity)” is about 8.9, and the highest 2% start at about 10. What follows is part of a selection rich in the highest values, with near analogues and random picks from the rest.
# System: PfAP2-LT AP2 domain (GST-tagged)
# Assay: gcPBM binding intensity (ln(normalized median fluorescence intensity)); higher = stronger DNA binding
# Outline: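 An Agilent 4 × 180k array carrying primer-extended double-stranded 36-bp intergenic genomic probes and negative controls received GST-tagged P. falciparum DNA-binding domains expressed in E. coli, about 25 μg on average, for 1 h. The binding buffer contained 1× PBS, 1% milk, 0.2 mg/ml BSA, 0.5% salmon testes DNA and 0.03% Triton X-100. Binding intensity is the top Masliner-normalised natural-log median intensity across replicate spots of either probe orientation, read after Alexa488 anti-GST antibody staining and a 488 nm scan.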
row,Sequence,gcPBM binding intensity (ln)
1,ATTATAATTATTTTGTTGCACTATTTTTGTAGGCCA [GTGCAC_site9734],8.8 ± 0.49
2,CATAAAAATATTAATAAACACACAATCAGATATTGA [CACACA_site9032],8.87 ± 0.45
3,ATAATACCCAAGCACACACACACACCGATATATATA [CACACA_site8344],10.4 ± 0.2
4,CACGCGCCCGGACACACACACACACCCATATATATA [CACACA_site5251],10.2 ± 0.57
5,AACACGCGCAGACACACACACACACCCACATATATA [CACACA_site2205],10.3 ± 0.27
6,CAATATAAAAAACACACGCACACAAAAAAAAAAAAA [CACACA_site3521],9.46 ± 0.42
7,AATGAACAGACGAGCACACACACACCCATATATATA [CACACA_site1018],10.1 ± 0.16
8,GTTAATATTTTTGGGGGTACTTAAAAAAAAAAAAAA [XGTACX_site1477],8.525 ± 0.021
9,AAAAAAAACACGCGCACACACACACCCACCCACCGA [CACACA_site2206],10.32 ± 0.078
10,ATAGTATACAGACACACACACACACGGATATAAATA [CACACA_site6914],10.1 ± 0.36
11,AAAATTATATGTAATTGTACGGAATTATATACGCAA [XGTACX_site2048],8.72 ± 0.41
12,GAAATGGGTAAACATACACACACACCGATATATATA [CACACA_site8610],9.87 ± 0.23
13,TTTGAACATTTTGCAAGTACAAAAAAATAATATATC [XGTACX_site8079],8.65 ± 0.42
14,TACACAAGAAAATTCACACACACACCCATATATATA [CACACA_site3879],10.12 ± 0.092
15,AAAAAATATAAAAAAACACACAAAAAAAAAAAAAAA [CACACA_site1382],8.6 ± 0.59
16,ATAATATGAAAACACACACACACACCCAAAAAAAAA [CACACA_site2011],10.1 ± 0.15
17,AAAAAAAAAAAAAACACACACATATATATAATATAT [CACACA_site3172],9.37 ± 0.41
18,TATATATATGGACACACACACATATATATATATTTT [CACACA_site5409],9.67 ± 0.23
19,CTAAAATACGAACACACACACACATATAAATAAATA [CACACA_site7872],10.2 ± 0.33
20,AAAATACCCGGACACACACACATATATATATATATT [CACACA_site6137],9.88 ± 0.49
21,AATTTGAAATATGTGGTGCAGTTATATAATATGTTT [GTGCAC_site9885],8.87 ± 0.41
22,AAAAAAAAATTAAAAACACACATATATATATATATA [CACACA_site1580],9.73 ± 0.014
23,TTCTTTTTTCAACACACACACACAAGAAAATATATA [CACACA_site9019],9.51 ± 0.16

row,Sequence,gcPBM binding intensity (ln)
1,AAAACAGACAAACACACACACACATATATATATATA [CACACA_site3393],10.37 ± 0.071
2,GTAGAGAAAAAAATGTGGACACAAAAAATAAAAAGG [XGTACX_site4058],8.96 ± 0.45
3,TATTGTAAGAAAGGCACACAGATAAAATTATTATAT [CACACA_site2921],8.83 ± 0.51
4,ATATATTAATATGTGTGTACTTAACCATTCATATGT [XGTACX_site7395],9.1 ± 0.4
5,TTAAACCGTGGGAGCACACACACACCCAGACACATA [CACACA_site4337],9.7 ± 0.31
6,TTCCCATGTAATATTAAACACACACCCATATAACAC [CACACA_site7905],9.505 ± 0.078
7,ATATTATATATGTATAGTACATATTATAAGAAAAAT [XGTACX_site3457],8.87 ± 0.65
8,ATAAAGCACACCGACACACACATATTTATATTTATA [CACACA_site6620],9.68 ± 0.43
9,TTGTATATATTAAATTGTACTTATTTTTTGTATATA [XGTACX_site3251],8.64 ± 0.54
10,TTTATTTATTAATACACACACACACGCCCACAAAAT [CACACA_site6253],9.995 ± 0.05
11,TTAACTATAATAAAATGTACATATGTAACATATATA [XGTACX_site7790],8.66 ± 0.4
12,TATATATTAAAATAATCACACACATCAATTAATGGT [CACACA_site8331],9.09 ± 0.42
13,CAATCAAATGGACACACACACACCTAAACATAAAAG [CACACA_site5524],10 ± 0.3
14,ATGAGTTACATGGGAAAAATATATATATATATATAT [CACACA_negctrl_site579],9.8 ± 0.23
15,AAAAAAAATCAAATGGGTACTTATTCTTAATAATAT [XGTACX_site3792],8.61 ± 0.33
16,TAAAAAAAAACATATACACACAAAAACGTACACATA [CACACA_site1354],9.31 ± 0.3
17,ACATATATATATAAATATATATATATATAAATATAT [CACACA_negctrl_site895],9.03 ± 0.28
18,AAAATAACGAGTCAAACACACATATATATATATATA [CACACA_site2039],10.1 ± 0.2
19,AGAAAAAAACAACATGCACACGCACCCACAAAAAAA [CACACA_site7908],9.51 ± 0.28
20,AGAAGCATACATCAAGCACACACACCCACACCCACA [CACACA_site8014],10 ± 0.37
21,AATCATGCTCCGGAAAGTACATAAATAAATAAATAA [XGTACX_site1690],8.85 ± 0.56
22,TATGAACACAGACACACACACAAAAAAAAAAAAAAA [CACACA_site7037],9.18 ± 0.56
23,AAAAATGAAAGGTGTACACATACAAACATAGAAAGA [CACACA_site5020],9.38 ± 0.52

row,Sequence,gcPBM binding intensity (ln)
1,AAAAAAATTAAACATGAAGAATAAGGAACAAAAAAA [CACACA_negctrl_site1607],8.78 ± 0.55
2,ATATTATTTTATTTTTGTACAGATATCTTTAAAAAA [XGTACX_site3734],8.42 ± 0.37
3,TAAAATATAAAACACACACACATATATATATATATT [CACACA_site224],9.72 ± 0.11
4,AAAAAAAAAAGACACACACACACACGCATATACATA [CACACA_site7289],10.18 ± 0.05
5,AGAACCATATATAAATGTACATGTTAATATGAATAA [XGTACX_site130],8.93 ± 0.42
6,TTATATTAAACAAACACACACATATATATATATATA [CACACA_site2382],9.54 ± 0.49
7,AGCACACCCACAAAAACACACACAAAGGTGTTCTTA [CACACA_site8355],9.39 ± 0.42
8,TACACAAAAATAAACACACACACATATATATATATA [CACACA_site1000],9.79 ± 0.23
9,CACACGCACGAACACACACACACACGCACGCACATA [CACACA_site6305],10.4 ± 0.13
10,TATATATAAAAACACACACACACACCCTATAATTAT [CACACA_site4063],10.18 ± 0.042
11,TATATATTCATATGTTGTACATAAATACAAATAAGA [XGTACX_site5602],8.69 ± 0.44
12,CGCGCACACGGACACACACACACACGGATATAAATA [CACACA_site7102],10 ± 0.4
13,TTAAAAAAAAAACACACACACATACCCATATATATA [CACACA_site5768],9.825 ± 0.021
14,ACCATATAAATAAACACACACACACGGATATAAATA [CACACA_site7157],10.1 ± 0.2
15,TATAAATATACAAACACACATACAAACATATATATA [CACACA_site1120],9.24 ± 0.37
16,AAAAAAAAAAAACACACACACACACCCACAAAATAT [CACACA_site1447],10.31 ± 0.028
17,AGTTTGTCAATCAACACACACCTATTTATTATAGAT [CACACA_site7777],9.1 ± 0.37
18,AAAAAAAAAAAACACACACACACACCGACAAAATAT [CACACA_site8411],10.4 ± 0.25
19,TACAAATATGGACACACACACATATTTATATTTATA [CACACA_site6420],9.73 ± 0.4
20,AAAAAAATTACATATCCATTTTAACATAATAAATAG [GTGCAC_negctrl_site618],8.33 ± 0.45
21,TTGGCATACAGACACACACACACACGCCCACATATA [CACACA_site6425],10.1 ± 0.38
22,GCATACATCAAGCACACACACACACGCACACGCACA [CACACA_site6311],10.2 ± 0.19
23,ATGTTATATTTTTTTATACACACTGGAATATATAAA [CACACA_site215],8.64 ± 0.34

row,Sequence,gcPBM binding intensity (ln)
1,AATTAATAACAAAATAAACACACATATATAAATACA [CACACA_site8456],9.03 ± 0.38
2,ATGAACAAGGGGCACACACACATTATGACTAATTTA [CACACA_site3204],9.6 ± 0.45
3,AATATAAATAAAAACACACACACACCGATATATATA [CACACA_site5283],10.2 ± 0.11
4,TCTTTTTGCATGTGTGTGCGCACAAAATACACAAAA [GTGCAC_site9718],9.39 ± 0.3
5,TATTATATATATGGAAGTACAGGTATATCGTTTTTC [XGTACX_site3771],8.73 ± 0.4
6,AAAAAAAAAAAAAAAACACACACATATATATAATAT [CACACA_site9038],9.3 ± 0.41
7,AATACATATAATACAACACACAAGTAATATAAACCT [CACACA_site3597],9.34 ± 0.29
8,CACGCATACAGACACACACACACACCCATATATATA [CACACA_site636],10.2 ± 0.37
9,GTACATACATAAAACACACACATATAGATTTATATA [CACACA_site6945],9.47 ± 0.33
10,AAGTAAAAAAATAGCACACACACAAAAACACCCACA [CACACA_site1291],9.92 ± 0.16
11,AAAATTAACCGTAACACACACACATATATATATATA [CACACA_site3964],9.96 ± 0.28
12,GTACATACATAAAACACACACATATATATATATATA [CACACA_site1826],10.17 ± 0.071
13,AGGATATGCAGACACACACACATATAGATTTATATA [CACACA_site7100],9.56 ± 0.43
14,AATAGAATAATCCTTACACACACACGCGCACGAATA [CACACA_site6365],9.78 ± 0.31
15,ACAGAAAAAAAACACACACACATAATATACATACAT [CACACA_site1932],9.82 ± 0.19
16,AATAAACATATATACACACACAAAAAAAAAAACATA [CACACA_site424],9.59 ± 0.5
17,AATGTACAAATACGTACACACATATATATATATATA [CACACA_site1542],10.1 ± 0.18
18,TTGGTCTTTTAAAAAAGTACAAAAAAAAAAAAAAAA [XGTACX_site1665],8.08 ± 0.55
19,CATACCTATAGACACACACACACACGCACGCACAAA [CACACA_site6374],10 ± 0.18
20,CATATACACGAACACACACACATATAAATAAATATA [CACACA_site6379],9.74 ± 0.29
21,AAATTTGGCAAACACACACACACACCCACAGAGACA [CACACA_site4490],10.2 ± 0.13
22,TTTTTTAAATAATATTGTACAAAAAATGTATAAATA [XGTACX_site3010],8.44 ± 0.42
